The term residual activity denotes the signal under treatment as a percentage of the control signal.

Our source for the residual activity values is ChEMBL document CHEMBL2218924, “A broad activity screen in support of a chemogenomic map for kinase signalling research and drug discovery” (Biochem J, 2013).

In assay [1] the target is Serine/threonine-protein kinase MRCK beta (Homo sapiens) (UniProt Q9Y5S2). As to conditions: at 1 µM.
Assay [2] shares this target. As to conditions: at 10 µM.
The target in assay [3] is Ribosomal protein S6 kinase alpha-5 (Homo sapiens) (UniProt O75582). Conditions: at 1 µM.
The target is the same in assay [4]. Conditions: at 10 µM.
The target of assay [5] is Ribosomal protein S6 kinase alpha-4 (Homo sapiens) (UniProt O75676). As to conditions: at 1 µM.
Assay [6] shares this target. As to conditions: at 10 µM.
Assay [7] addresses SRSF protein kinase 3 (Homo sapiens) (UniProt Q9UPE1). Conditions: at 1 µM.
Assay [8] shares this target. As to conditions: at 10 µM.
Assay [9] has as its target T1, Serine/threonine-protein kinase 4 (Homo sapiens) (UniProt Q13043).
T1 sequence (whole entry): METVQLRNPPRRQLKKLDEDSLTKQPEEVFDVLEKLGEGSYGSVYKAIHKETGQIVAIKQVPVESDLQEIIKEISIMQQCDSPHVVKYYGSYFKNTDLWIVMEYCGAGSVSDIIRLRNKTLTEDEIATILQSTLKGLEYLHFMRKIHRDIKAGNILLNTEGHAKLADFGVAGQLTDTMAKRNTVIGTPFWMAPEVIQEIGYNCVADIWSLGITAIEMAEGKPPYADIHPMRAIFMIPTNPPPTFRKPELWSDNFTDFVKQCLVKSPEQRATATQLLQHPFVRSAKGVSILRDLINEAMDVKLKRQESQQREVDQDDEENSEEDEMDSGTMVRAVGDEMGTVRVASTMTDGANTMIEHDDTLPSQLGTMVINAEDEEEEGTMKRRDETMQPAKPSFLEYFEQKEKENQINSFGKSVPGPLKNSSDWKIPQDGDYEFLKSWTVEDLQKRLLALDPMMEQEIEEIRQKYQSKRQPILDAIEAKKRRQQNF
As to conditions: at 1 µM.

In assay [10] the target is T1, Serine/threonine-protein kinase 4 (Homo sapiens). Conditions: at 10 µM.
Assay [11] has as its target T2, Serine/threonine-protein kinase 3 (Homo sapiens) (UniProt Q13188).
T2 sequence (whole entry): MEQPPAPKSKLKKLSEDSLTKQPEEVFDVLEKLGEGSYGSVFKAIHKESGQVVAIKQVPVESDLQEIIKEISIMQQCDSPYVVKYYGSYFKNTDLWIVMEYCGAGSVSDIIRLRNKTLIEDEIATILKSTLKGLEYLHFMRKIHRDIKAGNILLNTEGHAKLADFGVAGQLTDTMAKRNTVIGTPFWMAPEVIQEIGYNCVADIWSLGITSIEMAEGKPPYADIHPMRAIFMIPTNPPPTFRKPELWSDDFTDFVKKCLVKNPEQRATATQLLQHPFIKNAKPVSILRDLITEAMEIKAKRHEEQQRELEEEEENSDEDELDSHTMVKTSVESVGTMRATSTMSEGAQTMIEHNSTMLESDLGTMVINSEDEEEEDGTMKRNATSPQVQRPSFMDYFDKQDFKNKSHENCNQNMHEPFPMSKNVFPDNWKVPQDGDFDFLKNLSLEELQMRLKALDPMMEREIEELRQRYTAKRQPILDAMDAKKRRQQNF
Conditions: at 1 µM.

Assay [12] deals with T2, Serine/threonine-protein kinase 3 (Homo sapiens). Conditions: at 10 µM.
For assay [13], the target named is Serine/threonine-protein kinase 24 (Homo sapiens) (UniProt Q9Y6E0). As to conditions: at 1 µM.
For assay [14] the target is unchanged. Conditions: at 10 µM.
Assay [15] has as its target T3, Tyrosine-protein kinase Mer (Homo sapiens) (UniProt Q12866).
T3 sequence (whole entry): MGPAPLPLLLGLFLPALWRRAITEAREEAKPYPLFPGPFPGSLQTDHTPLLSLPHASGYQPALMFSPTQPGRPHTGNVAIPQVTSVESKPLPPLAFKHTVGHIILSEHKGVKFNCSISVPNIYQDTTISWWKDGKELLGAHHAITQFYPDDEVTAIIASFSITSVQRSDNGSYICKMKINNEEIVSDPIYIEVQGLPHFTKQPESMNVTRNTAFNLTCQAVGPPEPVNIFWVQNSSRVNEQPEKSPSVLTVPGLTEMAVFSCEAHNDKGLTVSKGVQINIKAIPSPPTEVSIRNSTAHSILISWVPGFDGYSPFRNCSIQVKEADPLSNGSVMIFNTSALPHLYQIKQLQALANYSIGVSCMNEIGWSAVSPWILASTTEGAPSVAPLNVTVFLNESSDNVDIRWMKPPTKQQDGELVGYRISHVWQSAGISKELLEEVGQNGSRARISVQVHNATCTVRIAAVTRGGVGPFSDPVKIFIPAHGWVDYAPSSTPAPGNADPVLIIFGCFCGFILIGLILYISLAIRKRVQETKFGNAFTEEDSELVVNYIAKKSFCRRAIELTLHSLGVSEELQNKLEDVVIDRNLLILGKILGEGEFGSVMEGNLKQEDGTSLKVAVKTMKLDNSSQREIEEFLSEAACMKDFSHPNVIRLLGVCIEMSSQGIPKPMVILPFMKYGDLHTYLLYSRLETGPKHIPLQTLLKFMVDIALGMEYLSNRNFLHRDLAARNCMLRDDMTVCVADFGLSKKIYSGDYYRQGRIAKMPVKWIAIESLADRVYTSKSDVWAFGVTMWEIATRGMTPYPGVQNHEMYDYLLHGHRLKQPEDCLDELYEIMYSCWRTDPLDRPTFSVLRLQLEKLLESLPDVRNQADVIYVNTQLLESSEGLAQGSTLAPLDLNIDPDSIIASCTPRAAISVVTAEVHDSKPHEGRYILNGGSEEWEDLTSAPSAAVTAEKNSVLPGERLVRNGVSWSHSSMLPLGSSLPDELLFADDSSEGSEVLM
As to conditions: at 1 µM.

Assay [16] concerns the target T3, Tyrosine-protein kinase Mer (Homo sapiens). Conditions: at 10 µM.
The target in assay [17] is Hepatocyte growth factor receptor (Homo sapiens) (UniProt P08581). Conditions: at 1 µM.
Assay [18] has the same target. Conditions: at 10 µM.
The target in assay [19] is MAP kinase-interacting serine/threonine-protein kinase 2 (Homo sapiens) (UniProt Q9HBH9). Conditions: at 1 µM.
For assay [20] the target is unchanged. As to conditions: at 10 µM.

Serine/threonine-protein kinase 24 (Homo sapiens), sequence (Q9Y6E0 whole entry, looked up): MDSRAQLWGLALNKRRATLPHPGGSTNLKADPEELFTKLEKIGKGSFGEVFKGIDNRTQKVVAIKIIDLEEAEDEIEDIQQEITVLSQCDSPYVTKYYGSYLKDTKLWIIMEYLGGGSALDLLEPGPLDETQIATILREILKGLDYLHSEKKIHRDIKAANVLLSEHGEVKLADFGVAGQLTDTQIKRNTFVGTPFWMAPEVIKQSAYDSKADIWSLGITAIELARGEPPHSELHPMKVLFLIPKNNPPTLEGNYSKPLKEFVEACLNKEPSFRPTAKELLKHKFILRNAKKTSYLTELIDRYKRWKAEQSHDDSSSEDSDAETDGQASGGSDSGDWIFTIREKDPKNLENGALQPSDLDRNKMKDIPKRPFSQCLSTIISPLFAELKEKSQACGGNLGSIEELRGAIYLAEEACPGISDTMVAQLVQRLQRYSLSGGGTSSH
SRSF protein kinase 3 (Homo sapiens), sequence (Q9UPE1 whole entry): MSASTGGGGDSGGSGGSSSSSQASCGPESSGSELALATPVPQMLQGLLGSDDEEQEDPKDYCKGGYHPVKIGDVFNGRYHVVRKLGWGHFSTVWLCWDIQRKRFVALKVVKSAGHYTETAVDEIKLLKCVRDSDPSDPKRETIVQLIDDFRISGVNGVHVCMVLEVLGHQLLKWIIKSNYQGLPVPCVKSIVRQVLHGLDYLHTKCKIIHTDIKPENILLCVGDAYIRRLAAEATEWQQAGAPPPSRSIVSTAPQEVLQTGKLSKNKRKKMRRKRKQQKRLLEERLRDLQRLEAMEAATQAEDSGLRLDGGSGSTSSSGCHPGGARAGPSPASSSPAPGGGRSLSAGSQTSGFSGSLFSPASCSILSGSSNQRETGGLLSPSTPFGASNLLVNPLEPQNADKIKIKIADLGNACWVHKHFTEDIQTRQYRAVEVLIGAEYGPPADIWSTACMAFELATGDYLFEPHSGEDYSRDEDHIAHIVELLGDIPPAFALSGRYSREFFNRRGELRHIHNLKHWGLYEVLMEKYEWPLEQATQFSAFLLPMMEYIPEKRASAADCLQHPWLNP
Hepatocyte growth factor receptor (Homo sapiens), sequence (P08581 whole entry): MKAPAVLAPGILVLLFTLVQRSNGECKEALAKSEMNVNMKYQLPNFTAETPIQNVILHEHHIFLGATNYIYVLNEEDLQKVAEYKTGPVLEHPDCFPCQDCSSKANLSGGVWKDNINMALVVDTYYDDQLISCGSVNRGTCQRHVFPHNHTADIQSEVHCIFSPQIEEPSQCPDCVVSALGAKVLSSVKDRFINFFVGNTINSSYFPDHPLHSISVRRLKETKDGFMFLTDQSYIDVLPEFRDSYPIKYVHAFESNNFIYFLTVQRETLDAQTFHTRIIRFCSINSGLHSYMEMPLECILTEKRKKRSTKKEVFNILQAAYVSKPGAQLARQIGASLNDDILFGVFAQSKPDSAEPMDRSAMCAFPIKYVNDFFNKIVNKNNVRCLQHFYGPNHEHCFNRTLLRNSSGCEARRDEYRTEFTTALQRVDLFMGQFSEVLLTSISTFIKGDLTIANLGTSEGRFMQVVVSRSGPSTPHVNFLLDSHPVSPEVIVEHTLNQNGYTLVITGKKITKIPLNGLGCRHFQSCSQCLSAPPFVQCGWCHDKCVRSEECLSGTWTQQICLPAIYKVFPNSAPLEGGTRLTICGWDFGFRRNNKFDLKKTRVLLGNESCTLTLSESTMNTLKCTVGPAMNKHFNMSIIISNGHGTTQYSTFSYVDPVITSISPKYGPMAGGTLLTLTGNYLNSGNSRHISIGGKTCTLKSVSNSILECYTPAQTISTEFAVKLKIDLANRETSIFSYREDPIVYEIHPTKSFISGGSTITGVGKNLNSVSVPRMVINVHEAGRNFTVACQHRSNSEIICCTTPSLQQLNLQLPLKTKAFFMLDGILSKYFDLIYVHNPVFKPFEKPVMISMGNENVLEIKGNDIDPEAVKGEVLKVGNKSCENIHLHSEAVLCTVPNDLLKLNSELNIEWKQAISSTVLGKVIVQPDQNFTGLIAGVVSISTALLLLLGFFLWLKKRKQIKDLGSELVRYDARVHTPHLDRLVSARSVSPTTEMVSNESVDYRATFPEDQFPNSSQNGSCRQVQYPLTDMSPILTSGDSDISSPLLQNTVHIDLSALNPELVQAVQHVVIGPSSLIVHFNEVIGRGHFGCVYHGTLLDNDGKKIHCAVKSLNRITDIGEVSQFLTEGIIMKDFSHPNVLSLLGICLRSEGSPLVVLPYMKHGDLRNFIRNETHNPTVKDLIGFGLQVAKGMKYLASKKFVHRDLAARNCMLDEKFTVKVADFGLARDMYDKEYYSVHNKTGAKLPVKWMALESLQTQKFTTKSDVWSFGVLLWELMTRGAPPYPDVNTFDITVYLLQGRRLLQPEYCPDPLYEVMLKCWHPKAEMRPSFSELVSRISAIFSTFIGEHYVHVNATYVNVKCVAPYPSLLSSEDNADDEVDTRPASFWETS
Ribosomal protein S6 kinase alpha-4 (Homo sapiens), sequence (O75676 whole entry, looked up): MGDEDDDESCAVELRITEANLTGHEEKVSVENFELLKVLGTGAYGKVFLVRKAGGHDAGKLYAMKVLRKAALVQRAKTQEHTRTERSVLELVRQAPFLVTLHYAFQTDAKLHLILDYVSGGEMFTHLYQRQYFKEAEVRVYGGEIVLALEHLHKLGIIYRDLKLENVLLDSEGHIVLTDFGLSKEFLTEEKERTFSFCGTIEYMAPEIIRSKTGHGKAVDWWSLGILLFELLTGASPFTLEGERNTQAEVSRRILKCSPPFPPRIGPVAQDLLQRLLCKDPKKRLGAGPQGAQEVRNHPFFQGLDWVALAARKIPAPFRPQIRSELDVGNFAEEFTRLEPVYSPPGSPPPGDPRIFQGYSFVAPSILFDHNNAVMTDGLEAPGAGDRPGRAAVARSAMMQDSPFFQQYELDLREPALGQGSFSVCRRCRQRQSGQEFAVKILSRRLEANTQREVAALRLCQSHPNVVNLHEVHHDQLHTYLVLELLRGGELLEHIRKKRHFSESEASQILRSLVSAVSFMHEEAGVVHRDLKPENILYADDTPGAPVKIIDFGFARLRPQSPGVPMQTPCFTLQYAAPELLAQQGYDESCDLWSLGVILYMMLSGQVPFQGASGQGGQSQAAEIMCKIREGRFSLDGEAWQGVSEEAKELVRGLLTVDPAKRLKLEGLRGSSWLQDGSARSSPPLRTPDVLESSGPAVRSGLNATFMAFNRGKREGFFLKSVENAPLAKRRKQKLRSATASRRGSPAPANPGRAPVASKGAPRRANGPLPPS
Ribosomal protein S6 kinase alpha-5 (Homo sapiens), sequence (O75582 whole entry, looked up): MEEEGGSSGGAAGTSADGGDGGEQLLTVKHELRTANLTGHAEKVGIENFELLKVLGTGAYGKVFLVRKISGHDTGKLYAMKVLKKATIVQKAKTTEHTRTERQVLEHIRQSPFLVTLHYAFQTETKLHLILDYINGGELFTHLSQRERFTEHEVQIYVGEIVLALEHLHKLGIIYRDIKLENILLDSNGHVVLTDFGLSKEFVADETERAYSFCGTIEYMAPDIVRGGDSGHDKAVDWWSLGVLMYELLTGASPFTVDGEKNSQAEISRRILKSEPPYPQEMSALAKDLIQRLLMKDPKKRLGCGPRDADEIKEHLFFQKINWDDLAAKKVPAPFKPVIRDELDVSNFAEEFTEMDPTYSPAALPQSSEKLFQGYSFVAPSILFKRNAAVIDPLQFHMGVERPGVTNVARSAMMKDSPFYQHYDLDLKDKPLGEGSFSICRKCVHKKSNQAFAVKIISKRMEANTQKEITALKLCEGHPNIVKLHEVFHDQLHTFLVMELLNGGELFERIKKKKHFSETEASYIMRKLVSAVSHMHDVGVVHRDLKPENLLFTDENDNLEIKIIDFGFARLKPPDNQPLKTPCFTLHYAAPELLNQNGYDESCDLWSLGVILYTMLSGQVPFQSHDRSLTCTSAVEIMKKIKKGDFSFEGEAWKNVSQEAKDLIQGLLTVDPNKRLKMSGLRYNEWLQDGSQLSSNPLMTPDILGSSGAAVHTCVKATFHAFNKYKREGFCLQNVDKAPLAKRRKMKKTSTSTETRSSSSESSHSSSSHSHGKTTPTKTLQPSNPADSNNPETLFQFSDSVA
MAP kinase-interacting serine/threonine-protein kinase 2 (Homo sapiens), sequence (Q9HBH9 whole entry, looked up): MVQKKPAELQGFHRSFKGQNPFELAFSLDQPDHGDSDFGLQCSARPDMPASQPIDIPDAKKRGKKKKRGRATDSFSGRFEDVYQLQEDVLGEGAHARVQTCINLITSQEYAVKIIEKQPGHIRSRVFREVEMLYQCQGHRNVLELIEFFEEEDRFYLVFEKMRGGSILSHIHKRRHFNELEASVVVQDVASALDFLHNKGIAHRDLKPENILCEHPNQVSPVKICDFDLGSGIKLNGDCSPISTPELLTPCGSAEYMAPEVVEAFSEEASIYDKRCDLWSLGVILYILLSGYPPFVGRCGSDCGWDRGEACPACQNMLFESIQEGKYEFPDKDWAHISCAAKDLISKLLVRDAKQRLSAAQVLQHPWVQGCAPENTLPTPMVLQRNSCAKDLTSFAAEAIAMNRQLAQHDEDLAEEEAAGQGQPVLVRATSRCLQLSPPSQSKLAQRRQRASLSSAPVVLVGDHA

Regarding `CC#CC(=O)Nc1cc2c(Nc3ccc(F)c(Cl)c3)ncnc2cn1`, the residual activity is 95% in assay [1]; 79% in assay [2]; 123% in assay [3]; 102% in [4]; 97% in assay [5]; 105% in assay [6]. The residual activity in assay [7] was determined as 90%; in [8], 74%; in assay [9], 90%; in [10], 84%; in assay [11] it was 103%; in assay [12], 94%. The residual activity was determined as 71% in [13]; 75% in assay [14]; 107% in assay [15]; 94% in assay [16]; 111% in [17]; 84% in assay [18]. Besides, the figures for the residual activity in assay [19] and in assay [20] were 101% and 90%, respectively.

For the compound `O=C(O)c1ccc2c3c1cccc3c(=O)n1c3ccccc3nc21`, the residual activity in assay [1] came out at 93%; in [2] it was 93%; in assay [3] it was 98%; in assay [4], 93%; in assay [5], 95%; in assay [6] it was 84%. Also, the residual activity in assay [7] came out at 97%; in assay [8], 48%; in assay [9], 83%; in assay [10] it was 72%; in assay [11] it was 103%; in assay [12], 81%. For the same compound, the residual activity in assay [13] is 97%; in [14] it was 67%; in [15] it was 80%; in [16], 28%; in assay [17], 130%; in assay [18] it was 73%. Further, the residual activity came out at 67% in assay [19] and 23% in assay [20].

`Ic1cccc(CSc2nnc(-c3ccncc3)o2)c1`: the residual activity amounted to 87% in assay [1]; 82% in [2]; 95% in [3]; 82% in assay [4]; 65% in assay [5]; 53% in assay [6]. Further, the residual activity was 90% in assay [7]; 92% in assay [8]; 106% in assay [9]; 101% in assay [10]; 39% in assay [11]; 15% in [12]. Further, the residual activity in assay [13] was found to be 50%; in assay [14], 43%; in assay [15] it was 69%; in assay [16] it was 48%; in assay [17], 126%; in [18], 100%. Besides, the residual activity in [19] amounted to 91%; in assay [20], 89%.

For the compound `COc1ccc(C(=O)Nc2sc3c(c2C(N)=O)CCCC3)cc1OC`, the residual activity in [1] stood at 89%; in assay [2], 74%; in [3], 123%; in assay [4] it was 88%; in assay [5] it was 91%; in assay [6], 99%. For the same compound, the residual activity in [7] turned out to be 104%; in assay [8], 93%; in assay [9] it was 92%; in [10], 95%; in assay [11] it was 105%; in assay [12], 91%. Also, the residual activity was determined as 68% in assay [13]; 65% in assay [14]; 107% in assay [15]; 86% in [16]; 120% in assay [17]; 110% in [18]. The residual activity was found to be 99% in assay [19] and 82% in [20].

Take `N#CC(C#N)=C(N)/C(C#N)=C/c1ccc(O)cc1`: the residual activity in assay [1] came out at 96%; in assay [2], 84%; in [3] it was 122%; in [4], 92%; in assay [5], 91%; in assay [6], 85%. For the same compound, the residual activity in [7] came to 119%; in assay [8] it was 82%; in [13], 71%; in assay [14] it was 67%; in assay [18] it was 138%; in assay [20] it was 50%.

Regarding `N#Cc1cnc2cnc(NCc3cccnc3)cc2c1Nc1ccc(F)c(Cl)c1`, the residual activity in [5] was 5%; in assay [6], 2%; in assay [7], 119%; in assay [8] it was 99%; in assay [9] it was 93%; in assay [10], 91%. Also, the residual activity in assay [11] is 42%; in assay [12], 4%; in assay [13], 27%; in assay [14] it was 15%; in assay [19], 98%; in assay [20] it was 79%.

Regarding `Cc1cc2ncc(-c3ccccc3)nc2cc1C`, the residual activity in assay [1] was 92%; in assay [2] it was 88%; in [3], 134%; in assay [4], 103%; in [5], 92%; in assay [6], 103%. For the same compound, the residual activity in assay [8] stood at 87%; in assay [10], 125%; in [11] it was 88%; in assay [12], 95%; in assay [13], 65%; in assay [14], 83%. In addition, the residual activity in [15] was determined as 107%; in assay [16], 90%; in assay [17], 87%; in assay [18] it was 134%.

Turning to `CCN(CC)CCCCN1c2ccccc2Oc2ccc(Cl)cc21`, the residual activity in [1] amounted to 108%; in assay [2], 99%; in [3], 146%; in assay [4], 119%; in assay [5], 111%; in [6], 116%. Also, the residual activity is 104% in [7]; 97% in assay [8]; 106% in [9]; 100% in assay [10]; 118% in [11]; 112% in assay [12]. Moreover, the residual activity in [13] amounted to 85%; in [14], 99%; in assay [15], 110%; in assay [16], 62%; in assay [17], 128%; in assay [18] it was 108%. Moreover, the residual activity came to 107% in assay [19] and 84% in assay [20].
